We go through 13 compounds from PubChem BioAssay (NCI).

Molecules are shown by their SMILES. The panel holds about 83,000 compounds, 20% with a hit somewhere; the sample as a whole holds those more often.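 A percent growth of 40 corresponds to 60% growth inhibition; 0 means no net growth; -100 means all cells died. Active threshold: below 10.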 Active and inactive are the calls of the source.

In the assay the test system is MOLT-4 leukemia. The assay can be described thus: NCI-60 one-dose screen, 48 h (100 = growth as untreated, 0 = no growth, -100 = all killed). Conditions: 10 µM unless noted.
As to `O=c1[nH]n(C(=S)N/N=C/c2ccccc2Cl)c(=O)c2ccccc12`, the growth was -1.75% (active).

Turning to `N#Cc1c(-c2cccc(Cl)c2Cl)cc(-c2ccc3ccccc3c2)[nH]c1=O`, the growth is 71.5% (inactive).

In the case of `Clc1cccc(Cl)c1/C=C/c1cc(/C=C/c2ccc(Br)cc2)c2ccccc2n1`, the growth is 84.8% (inactive).

On to `CC(C)c1ccc2c(N)c(C(=O)Nc3ccc(C(F)(F)F)cn3)sc2n1`, for which the growth is 7.3% (active).

As for `CCN(CC)C(=O)N/C(N)=N/c1nc2ccccc2s1`, the growth is -4.3% (active).

On to `O=C(COc1ccc(NC(=O)Nc2ccc(Cl)c(Cl)c2)cc1)N=Nc1c(O)[nH]c2ccc([N+](=O)[O-])cc12`, for which the growth is 28% (inactive).

As to `Cc1cc2c(cc1Cl)C(=O)/C(=C/c1ccc(F)cc1)O2`, the growth is 84.3% (inactive).

Regarding `CCCCOc1ccc(NC(=O)c2sc3nc(C)ccc3c2N)cc1`, the growth is 48% (inactive).

Consider `O=C1Nc2cc(Cl)ccc2/C1=C/c1cccc(OCc2ccccn2)c1`, for which the growth was 4.01% (active).

For the compound `NS(=O)(=O)c1ccc(N=Nc2c(O)n(CC(=O)Nc3ccccc3Cl)c3ccccc23)cc1`, the growth was 26.7% (inactive).

As to `O=C(Nc1cccc(-n2cnc3cc(-c4ccc(O)cc4)ccc32)c1)C1CC1`, the growth was 12.7% (inactive).

On to `C=C1CC[C@@H]2[C@]3(C)COC(c4cn[nH]c4-c4ccc(OC)cc4)O[C@@H]3CC[C@@]2(C)[C@@H]1C/C=C1/C(=O)OCC1O` (stereo partly drawn), for which the growth is 8.3% (active).

As for `CC(=O)Nc1ccc(-c2cn(-c3cccc(C(=O)Nc4ccc(N5CCN(C)CC5)cc4)c3)nn2)cn1`, the growth was 59.8% (inactive).
